# Shown are actives, neighbours in structure and some others; about 4% of the full set was active somewhere.
# TIM10 inh: TIM10 yeast growth inhibition | S. cerevisiae TIM10 strain growth, BacTiter-Glo luminescence, 24 h | inhibition, % at 10 µM | 330,000 tested, 1.4% active;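 active = inhibition of 40% or more at the single tested concentration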;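 note: wild-type TIM10 isogenic control strain grown at permissive 25 °C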
# NALP1 yeast inh: inhibitors of NALP1 inflammasome in yeast | inhibition, % at 10 µM | S. cerevisiae NALP1/ASC/caspase-1 growth, X-gal OD620, 72 h | 280,000 tested, 0.61% active; in the data active = inhibition mostly above about 24%, no sharp cut-off; inactive = mostly below about 32%
# NALP3 yeast inh: NALP3 inhibition in yeast; inhibition, % at 10 µM; 330,000 tested, 0.39% active; Yeast reconstituted NLRP3/ASC/caspase-1, beta-gal luminescence, 24 h;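 active = inhibition of 50% or more; inactive = inhibition below 50%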;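 note: plate controls were induced DMSO wells for no effect and uninduced yeast grown without galactose for full effect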
# tim23-1 inh: tim23-1 yeast growth inhibition; S. cerevisiae tim23-1 growth, BacTiter-Glo luminescence, 24 h; inhibition, % at 20 µM; 330,000 tested, 1.3% active;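 active = growth inhibition of the mutant yeast at or above 50%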;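 note: temperature-sensitive mutant grown at 25 °C; plate controls were DMSO-treated mutant yeast for no effect and medium wells lacking yeast for full effect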
# tim10-1 inh: inhibits growth of tim10-1 mutant yeast | inhibition, % at 20 µM | S. cerevisiae tim10-1 ts strain growth, BacTiter-Glo, 24 h | 330,000 tested, 2.2% active;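 active = inhibition of at least 40%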;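 note: mutant grown at 25 °C; 0% = DMSO wells with yeast and 100% = wells holding no yeast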
# NALP3 yeast conf: confirmation of NALP3 inhibitors in yeast | shares compounds with NALP3 yeast inh | yeast expressing human NALP3, luminescence | inhibition, % at 10 µM | 1,300 tested, 81% active | AID 435006; in the data active = inhibition above about 48%
# Casp1 ASC ctr: active in yeast caspase-1-ASC counter-screen for NALP3 inhibitors; 1,000 tested, 66% active; inhibition, % at 10 µM; shares compounds with NALP3 yeast inh; AID 488784; yeast expressing Caspase-1-ASC, luminescence counter screen
# NALP3 yeast rt: retest-confirmed inhibitor of NALP3 in yeast | shares compounds with NALP3 yeast inh | yeast expressing human NALP3, luminescence read-out | inhibition, % at 10 µM | 1,000 tested, 53% active | AID 488794
# tim10-1 confirm: confirmation of tim10-1 mutant yeast growth inhibitors; shares compounds with tim10-1 inh; S. cerevisiae tim10-1 ts strain growth, BacTiter-Glo, 24 h; inhibition, % at 20 µM; 7,400 tested, 56% active;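 active = inhibition of yeast growth at or above a set limit in either of two repeat tests at 20 µM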;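 note: tim10-1 mutant grown at permissive 25 °C to find synthetic lethal compounds; 0% = DMSO yeast wells and 100% = medium wells without yeast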
# TIM10 conf: TIM10 yeast growth inhibition, confirmed; 4,600 tested, 63% active; S. cerevisiae tim10 strain growth, BacTiter-Glo luminescence, 24 h; shares compounds with TIM10 inh; inhibition, % at 10 µM;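 active = inhibition of yeast growth at or above a set limit in either of two replicates at 10 µM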;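 note: this counterscreen used the strain with wild-type TIM10; 0% = yeast with DMSO and 100% = medium wells lacking yeast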
# tim23-1 conf: tim23-1 yeast growth inhibition, confirmed; shares compounds with tim23-1 inh; S. cerevisiae tim23-1 growth, BacTiter-Glo luminescence, 24 h; inhibition, % at 20 µM; 4,400 tested, 83% active;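 active = inhibition above about 39% in either of two replicate wells at 20 µM, limit read from the data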;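 note: temperature-sensitive tim23-1 mutant grown at 25 °C; 0% = DMSO wells with yeast and 100% = medium wells without yeast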
# Active calls of the source: *; nt = no result shown. Cut-off read from the data, not from the text of the source, unless noted: active = inhibition above about 50%; inactive = the rest.
SMILES,TIM10 inh,NALP1 yeast inh,NALP3 yeast inh,tim23-1 inh,tim10-1 inh,NALP3 yeast conf,Casp1 ASC ctr,NALP3 yeast rt,TIM10 conf,tim23-1 conf,others
CCC1CCc2sc(C(=O)N(C)CC(=O)Nc3ccc(N4CCOCC4)cc3)cc2C1 (centres undefined),-70.7,nt,18.9,-14.5,6.8,nt,nt,nt,nt,nt,
C/C(=N\OC(=O)c1c(-c2ccccc2Cl)noc1C)c1ccncc1,15.8,3.0,-1.2,-5.8,8.7,nt,nt,nt,nt,nt,
COc1ccc(CNC(=O)c2c(C)oc3c2C(=O)c2ccccc2C3=O)cc1,56.5*,39.5,69.0*,88.6*,83.3*,70.5*,5.3,43.3,68.1*,86.0*,tim10-1 confirm=73.8*
COc1c(OC(C)=O)c(=O)n2c3ccccc3c3ccnc1c32,72.6*,nt,70.7*,83.0*,70.1*,75.2*,25.8,63.9*,80.0*,66.6*,tim10-1 confirm=63.6*
CCCCn1c(SCc2nc(N)nc(N3CCCCC3)n2)nc2c1c(=O)n(C)c(=O)n2C,14.7,37.9,8.9,6.0,10.4,nt,nt,nt,nt,nt,
C/C(=N\N=C1\NC(=O)C(CC(=O)Nc2ccc(Cl)cc2)S1)c1ccco1 (centres undefined),15.1,18.9,14.3,21.0,7.1,nt,nt,nt,nt,nt,
COCCNc1c([N+](=O)[O-])c(=O)n(-c2ccccc2)c2ccccc12,5.0,23.4,30.4,-0.2,12.9,nt,nt,nt,nt,nt,
Cc1nn2c(N3CCN(C)CC3)cc(C(C)(C)C)nc2c1-c1ccccc1,20.1,22.9,19.0,-15.2,-51.8,nt,nt,nt,nt,nt,
O=C(NC1CC1)c1ccc(-c2nc3ccccc3s2)s1,52.8*,-4.8,60.0*,58.7*,10.2,55.0*,51.5*,48.3,51.2*,67.6*,
O=c1c2ccc(Cl)cc2nc(-c2cccc(C(F)(F)F)c2)n1O,27.1,1.8,52.2*,56.1*,33.5,63.2*,44.2,52.2*,nt,48.4*,
Cc1nc2nc(-c3cccs3)[nH]c2cc1Br,12.7,nt,53.6*,61.3*,-7.4,75.7*,59.5*,62.8*,nt,55.0*,
CCCCCCCCCn1c2c(c(=N)c3c1CCC3)CCC2,48.2*,27.1*,58.9*,66.7*,64.4*,65.0*,23.4,54.5*,49.5*,82.8*,tim10-1 confirm=60.5*
Cc1ccc(-n2nc(-c3ccco3)cc2C(=O)O)cc1,8.1,nt,7.0,-3.8,6.3,nt,nt,nt,nt,nt,
CC1(C)CC(=O)c2cnc(N3CCc4ccccc4C3)nc2C1,16.3,-9.6,61.5*,70.7*,54.9*,42.5,6.3,24.9,nt,52.4*,tim10-1 confirm=53.0*
O=C(C[n+]1ccccc1)N/N=C/c1cc(Br)cc(Br)c1O,56.5*,33.8,77.9*,67.8*,36.6,53.2*,86.8*,76.8*,68.5*,69.1*,
CC(C)NS(=O)(=O)c1ccc(OCC(=O)Nc2ccc3c(c2)OCO3)cc1,0.7,-4.4,25.6,9.9,11.5,nt,nt,nt,nt,nt,
O=C(NC1CCCC1)C(c1ccco1)N(Cc1ccccc1)C(=O)c1csnn1 (centres undefined),9.5,-5.4,10.0,19.4,18.2,nt,nt,nt,nt,nt,
Cc1noc(NS(=O)(=O)c2ccc(NC(=O)c3cc4ccccc4o3)cc2)c1C,5.8,nt,-3.4,0.0,0.3,nt,nt,nt,nt,nt,
O=C(Nc1ccc(-c2nc3ccc(NC(=O)c4cccs4)cc3[nH]2)cc1)c1cccs1,-25.6,38.4,-1.1,-18.2,-32.4,nt,nt,nt,nt,nt,
Cc1cccc(/C=C/c2onc(C)c2[N+](=O)[O-])n1,67.9*,nt,88.8*,84.5*,64.1*,62.9*,95.7*,77.2*,77.7*,70.6*,tim10-1 confirm=61.2*
Cc1ccc(NC(=O)COC(=O)[C@H](C)NC(=O)c2ccccc2)cc1S(=O)(=O)N1CCOCC1,2.8,nt,8.4,0.6,14.0,nt,nt,nt,nt,nt,
CC1CCCN(S(=O)(=O)c2ccc(C(=O)Nc3nnc(-c4ccccn4)o3)cc2)C1 (centres undefined),9.2,4.0,-2.8,4.7,20.8,nt,nt,nt,nt,nt,

# Screening results (PubChem)
